Source: PubChem BioAssay AID651965 (National Center for Advancing Translational Sciences (NCATS), 2013)
The campaign covered roughly 340,000 compounds. About 6,400 (1.9%) were called active. Inconclusive results (about 4%) are left out. The call rests on the fitted dose curve; in most records, active means well fitted falling curve with a large enough effect; inconclusive means small, poorly fitted or top-dose-only effect; inactive means no such curve, though single readings can be large or run the other way. The list comes from a sample in which actives are over-represented; it also holds similar structures and randomly drawn compounds. Entries that show only a call come without a potency.

target: ATP-dependent Clp protease proteolytic subunit (Bacillus subtilis (strain 168)) (UniProt P80244); experiment: qHTS Assay for Activators of ClpP; further: the source files actives as falling curves though it sought activators and does not explain the sign; nearly all actives have a fitted effect of over 65% in size; conditions: purified B. subtilis ClpP, FRET peptide cleavage, 20 min; series mostly up to 57.5 µM
Sequence (P80244 whole entry, looked up): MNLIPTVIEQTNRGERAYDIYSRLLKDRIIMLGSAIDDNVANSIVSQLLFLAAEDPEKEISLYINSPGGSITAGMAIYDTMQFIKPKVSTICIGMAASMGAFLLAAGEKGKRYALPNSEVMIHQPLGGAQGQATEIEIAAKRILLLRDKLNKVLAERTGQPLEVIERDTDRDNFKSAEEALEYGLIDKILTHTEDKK
Text: The Clp protease proteolytic subunit (ClpP) is the core unit of the Clp complex belonging to the peptidase family S14 that hydrolyzes protein into small peptides in the presence of ATP and magnesium. It is ubiquitously expressed and is the major protease in bacteria. […] Unlike common antibiotics that simply interfere with the essential enzyme activity, ADEP binding activates the ClpP core in the absence of the regulatory Clp-ATPases leading to uncontrolled proteolysis and eventually cell death. Activators binding to the docking site on ClpP can also block formation of the ClpXP and ClpA/C-P holoenzyme complexes interfering with the normal biological functions of ClpP and thus have the potential to become new anti-microbials.
To identify activators of ClpP, a FRET based quenching reversal assay was developed using a purified B. subtilis ClpP and a decapeptide substrate (FRET-FV). The FRET-FV is tagged with a fluorescent molecule amino benzoic acid (donor) at the N-terminus and a nitrotyrosine quencher (acceptor) at the C-terminus. FRET-FV cleaves upon activation of ClpP with ADEP treatement and reverses the quenching effect of the nitrotyrosine causing an increase in fluorescence emission signal at 430nm. This assay was used to screen the Molecular Libraries Small Molecule Repository (MLSMR).
NIH Molecular Libraries Probe Production Centers Network [MLPCN]
NIH Chemical Genomics Center [NCGC]
Assay Submitter (PI): Michael Maurizi, National Cancer Institute
Two and a half microL/well of purified enzyme solution (final concentrations 10 microg/mL B. subtilis ClpP in 100 mM Tris/HCl pH8, 100 mM KCl, 0.05% low protease BSA, 2.5% glycerol, 0.01% Tween-20 buffer) was dispensed into 1536-well assay plates (Greiner, black solid, medium-binding plates) with Aurora Discovery BioRAPTR Flying Reagent Dispenser (FRD, Beckton-Dickenson). Compound solution (23 nL) was transferred to the assay plate using Kalypsys pin tool equipped with a 1536-pin tool. […] FRET signals at time 0 and after 20 min room temperature incubation were obtained using the PerkinElmer Envision plate reader with 320nm excitation and 430nm emission filters. Delta FRET value (Time 20 - Time 0) was calculated and normalized to the delta FRET value of positive control ADEP (5.8 microM final concentration) and negative control DMSO and no enzyme wells.

Q: For Cc1ccccc1NC(=S)N(CCCN1CCOCC1)Cc1cccs1, which Potency is on record?
A: Its Potency is 28.2 µM (active).

Q: How did the Potency turn out when CC(=O)Nc1cccc(-c2ccnc3c2CC(C)(C(=O)NCc2ccccc2)O3)c1 (configuration not stated) was run?
A: The Potency was “inactive”.

Q: Which Potency does the source give for COc1cccc(NC(=O)CSc2nnc(-c3cccnc3)o2)c1 here?
A: Its Potency is “inactive”.

Q: Which Potency does the source give for CCOC(=O)C(Cc1ccc(N)cc1)N1C(=O)c2ccccc2C1=O (configuration not stated) here?
A: Its Potency is “inactive”.

Q: How did the Potency turn out when c1cc(-c2ccc3[nH]ccc3c2)n2ccnc2c1 was run?
A: Its Potency is “inactive”.

Q: For COc1ccccc1Nc1cc(C(=O)NCCCN(C)C2CCCCC2)c2ccccc2n1, which Potency is on record?
A: The Potency was “inactive”.

Q: COc1ccc(OCCn2ccnc2C)cc1 was tested. Which Potency did it give?
A: Its Potency is 3.16 µM (active).

Q: With COc1ccc(Cl)cc1-n1c(CCC(=O)O)ccc1-c1ccc(C)cc1 as the compound, how does the Potency read?
A: The Potency was “inactive”.

Q: Which Potency does the source give for O=C(C[C@H]1C[C@H]2c3cc(NS(=O)(=O)c4ccc(F)cc4)ccc3O[C@H]2[C@H](CO)O1)NCc1cc(F)ccc1F here?
A: The Potency was “inactive”.

Q: Which Potency does the source give for NC(=O)c1ccc(NC(=O)COC(=O)c2c3c(nc4ccccc24)/C(=C\c2ccc4c(c2)OCO4)CCC3)cc1 here?
A: Its Potency is “inactive”.

Q: Which Potency does the source give for Cc1ccc(C2=C/C(=C\c3cccnc3)C(=O)O2)cc1 here?
A: The Potency was “inactive”.

Q: CCOC(=O)C1=CCC(c2ccc(F)cc2)N(S(=O)(=O)c2ccc(C)cc2)C1 (configuration not stated) was tested. Which Potency did it give?
A: The Potency was “inactive”.

Q: For CC(C)c1cccc(-c2csc(C(O)c3ccccc3)n2)c1 (configuration not stated), which Potency is on record?
A: Its Potency is “inactive”.

Q: With O=C(NCc1ccc(F)cc1)c1cc(C2CCCCN2C(=O)c2cccs2)on1 (configuration not stated) as the compound, how does the Potency read?
A: The Potency was “inactive”.

Q: How did the Potency turn out when Cn1c(=O)c2[nH]c(NCC3CCCO3)nc2n(-c2ccccc2)c1=O (configuration not stated) was run?
A: The Potency was 28.2 µM (active).

Q: For O=C(NCCOc1ccccc1)N1[C@H]2CC[C@@H]1C=C(c1ccc(F)cc1OCc1ccccc1)C2, which Potency is on record?
A: The Potency was “inactive”.

Q: O=C1c2ccccc2C(=O)N1c1ccccc1S(=O)C(F)(F)F (configuration not stated) was tested. Which Potency did it give?
A: The Potency was “inactive”.

Q: Which Potency does the source give for CCCCCCCCN1C(=O)[C@H](CC(=O)NCc2cccc3ccccc23)C[C@@]2(C(=O)OC)CCCCC=C12 here?
A: The Potency was “inactive”.

Q: With CCOC(=O)c1ccc(COC(=O)CCc2nc(-c3ccccc3)c(-c3ccccc3)o2)cc1 as the compound, how does the Potency read?
A: The Potency was 28.2 µM (active).

Q: With Cc1cc([N+](=O)[O-])ccc1NC(=O)C1CCCO1 (configuration not stated) as the compound, how does the Potency read?
A: The Potency was “inactive”.

Q: For COc1ccc(C(C#N)=C2C=CC(=NO)c3ccccc32)cc1, which Potency is on record?
A: Its Potency is “inactive”.

Q: For COc1ccc2oc(=O)c(C(=O)NCc3ccccn3)cc2c1, which Potency is on record?
A: Its Potency is 10 µM (active).

Q: For CCCCC(CCCC)c1ccc(C=Nc2ccc(/C=C/c3ccnc4ccccc34)cc2)cc1, which Potency is on record?
A: Its Potency is “inactive”.

Q: COCCn1c(=S)[nH]c2cc(C(=O)NCCc3ccc(OC)c(OC)c3)ccc2c1=O was tested. Which Potency did it give?
A: Its Potency is “inactive”.

Q: Which Potency does the source give for CCN1C(=O)[C@H]2[C@@H](c3ccc(SC4CCCCC4)c(OC)c3)N[C@@](Cc3ccccc3)(C(=O)OC)[C@H]2C1=O here?
A: The Potency was 35.5 µM (active).

Q: Which Potency does the source give for CCCCCCCNc1ccc(/C=C/c2ccnc3ccccc23)cc1 here?
A: The Potency was “inactive”.

Q: Which Potency does the source give for Cc1ccc(-c2ccnc3nc(Sc4ncc(C(F)(F)F)cc4Cl)nn23)cc1 here?
A: The Potency was 7.08 µM (active).

Q: Which Potency does the source give for Nc1nc2ncccn2c1-c1ccccc1 here?
A: The Potency was “inactive”.

Q: CCCc1c(-c2ccccc2F)ncn1Cc1ccccc1OC was tested. Which Potency did it give?
A: The Potency was “inactive”.

Q: For CC1(C(=O)NS(=O)(=O)c2cccc(F)c2)CCN1C(=O)Cc1cc(F)ccc1F (configuration not stated), which Potency is on record?
A: The Potency was “inactive”.

Q: For CCC(C(=O)NCc1ccccc1)n1c(Cc2cc(F)cc(F)c2)nc2ccccc21 (configuration not stated), which Potency is on record?
A: Its Potency is “inactive”.

Q: For COc1ccc(C(=O)NCC2CCCO2)cc1S(=O)(=O)NCc1ccc(Cl)cc1 (configuration not stated), which Potency is on record?
A: The Potency was “inactive”.

Q: How did the Potency turn out when Cc1ccc(-n2c(N)c(C(=O)N3CCOCC3)sc2=S)c(C)c1 was run?
A: The Potency was “inactive”.

Q: CCC(C(=O)NCc1cccnc1)n1nc(C)c2sc3ccccc3c2c1=O (configuration not stated) was tested. Which Potency did it give?
A: The Potency was “inactive”.

Q: CN1OC[C@@H]2CN(C(=O)c3ccc(-c4ccccc4)cc3)[C@H](c3ccc(-c4cccc(F)c4)cc3)C[C@@H]21 was tested. Which Potency did it give?
A: The Potency was “inactive”.

Q: For Fc1cc(F)c2nc(Nc3nc4c(F)cccc4s3)sc2c1, which Potency is on record?
A: The Potency was 3.55 µM (active).

Q: Which Potency does the source give for CCCCn1nnnc1C1(C)CCC(=O)N1Cc1ccc(OC)c(OC)c1 (configuration not stated) here?
A: Its Potency is “inactive”.

Q: Cc1cc(NC(=O)CCN2CCN(Cc3ccccc3)CC2)ccc1Br was tested. Which Potency did it give?
A: The Potency was “inactive”.

Q: Which Potency does the source give for CCOC(=O)[C@]12CCCC=C1N(CCC1=CCCCC1)C(=O)[C@H](CC(=O)NCCCOC)C2 here?
A: Its Potency is “inactive”.

Q: For CC(C)CC1C(=O)N(Cc2cn(CC3CCCCC3)nn2)CCS(=O)(=O)N1Cc1ccc(-c2ccc(Cl)cc2)cc1 (configuration not stated), which Potency is on record?
A: The Potency was “inactive”.

Q: With O=C(c1ccc(N2CCCC2=O)cc1)N1CCN(c2ccc(C(F)(F)F)cc2[N+](=O)[O-])CC1 as the compound, how does the Potency read?
A: The Potency was “inactive”.

Q: Which Potency does the source give for COc1ccc(OC)c(NC(=O)C2(C)CCN2C(=O)Cc2ccccc2)c1 (configuration not stated) here?
A: The Potency was “inactive”.

Q: How did the Potency turn out when CC(C)Cn1c(N)c(C(=O)NCc2cccs2)c2nc3ccccc3nc21 was run?
A: The Potency was 7.08 µM (active).

Q: Nc1nnc(SCC(=O)Nc2ccc3nc(SCC(=O)Nc4ccccc4)sc3c2)s1 was tested. Which Potency did it give?
A: Its Potency is “inactive”.

Q: CCOC(=O)C1CCCN(C(=O)c2cc(-c3cccs3)oc2C)CC1 (configuration not stated) was tested. Which Potency did it give?
A: The Potency was “inactive”.

Q: With CCn1c2ccccc2c2cc(NC(=O)COC(=O)c3ccccc3Br)ccc21 as the compound, how does the Potency read?
A: The Potency was “inactive”.

Q: Which Potency does the source give for CC(C)(C)C(=O)Nc1cccc(-c2ccc[nH]2)n1 here?
A: Its Potency is 12.6 µM (active).

Q: With CC(C)C1Cc2[nH][nH]c(=O)c2C(c2ccc(Cl)cc2)O1 (configuration not stated) as the compound, how does the Potency read?
A: The Potency was “inactive”.

Q: CC(C)(C)c1ccc(C(=O)NCc2ccco2)cc1 was tested. Which Potency did it give?
A: Its Potency is “inactive”.

Q: With O=C(CSCc1cccs1)N1CCCC1 as the compound, how does the Potency read?
A: The Potency was “inactive”.

Q: With CN1CCCN(S(=O)(=O)c2ccc3c(c2)OCCO3)CC1 as the compound, how does the Potency read?
A: Its Potency is “inactive”.

Q: For CCOc1ccccc1NC(=O)Cn1nnc(C(=O)NCc2cccs2)c1N, which Potency is on record?
A: The Potency was “inactive”.

Q: With COc1ccc(-n2nnnc2CNC(=O)c2ccc3ccccc3c2)cc1 as the compound, how does the Potency read?
A: Its Potency is “inactive”.

Q: With CCOc1ccc(CCNC(=O)c2ccc3c(c2)sc2nc(-c4ccc(F)cc4)cn23)cc1OCC as the compound, how does the Potency read?
A: Its Potency is 25.1 µM (active).

Q: Which Potency does the source give for COc1cc(C=C(OC(C)=O)c2ccc3c(c2)OCO3)cc(OC)c1OC here?
A: The Potency was “inactive”.

Q: Which Potency does the source give for Cc1ccc(OCC(=O)Nn2cnc3ccccc32)cc1 here?
A: The Potency was “inactive”.

Q: Which Potency does the source give for CN1OC[C@@H]2CN[C@H](c3ccc(-c4ccccc4)cc3)C[C@@H]21 here?
A: Its Potency is “inactive”.

Q: How did the Potency turn out when CC1=C(C)CC2C(=O)N(c3cccc4ccccc34)C(=O)C2C1 (configuration not stated) was run?
A: The Potency was “inactive”.

Q: Cc1nc2ccccc2cc1O was tested. Which Potency did it give?
A: The Potency was 3.55 µM (active).

Q: COc1ccc(NC(=O)c2sc(=O)n(Cc3ccc(S(=O)(=O)N(C)C)cc3)c2C)cc1 was tested. Which Potency did it give?
A: Its Potency is “inactive”.

Q: For COC(=O)c1c(NC(=O)c2ccc(Cl)c(Cl)c2)sc2c1CCCC2, which Potency is on record?
A: The Potency was “inactive”.

Q: How did the Potency turn out when CCc1cc(C(N)=O)c(NC(=O)c2ccc(OC)cc2)s1 was run?
A: The Potency was “inactive”.

Q: With O=C1NC(Cc2ccccc2)c2nc3ccc(Br)cc3c(=O)n2-c2cc3ccccc3cc21 (configuration not stated) as the compound, how does the Potency read?
A: Its Potency is “inactive”.

Q: How did the Potency turn out when COc1ccc(CC(=O)Nc2ccc(-c3nnc(-c4ccccc4)o3)cc2)cc1 was run?
A: Its Potency is 7.08 µM (active).

Q: How did the Potency turn out when COc1ccc(OCCCCN2CCC(C)CC2)cc1 was run?
A: The Potency was “inactive”.

Q: For Cc1ccc(NC(=O)Cn2sc3ccccc3c2=O)cc1, which Potency is on record?
A: Its Potency is “inactive”.

Q: With CCCCN(CCCNC(=O)c1cc(Nc2ccccc2OC)nc2ccccc12)c1ccccc1 as the compound, how does the Potency read?
A: Its Potency is 17.8 µM (active).
